# Test results: article PMC7862700, “An all-to-all approach to the identification of sequence-specific readers for epigenetic DNA modifications on cytosine”
# Assays:
# Assay in all cases: DAPPL (digital affinity profiling via proximity ligation, sequencing); 10 mM Tris-HCl pH 7.5, 50 mM NaCl, 1 mM DTT, 4% glycerol, room temperature, 30 min; GST-TFs on glutathione beads, 16-mer random dsDNA library, 0.1% formaldehyde crosslink after washing; high values mean tight binding
# [1] = biological target: T1, FLI1 (Homo sapiens, UniProt Q01543 1-452); details: protein: recombinant; tags: N-terminal GST; dsDNA, one strand shown
# T1 sequence: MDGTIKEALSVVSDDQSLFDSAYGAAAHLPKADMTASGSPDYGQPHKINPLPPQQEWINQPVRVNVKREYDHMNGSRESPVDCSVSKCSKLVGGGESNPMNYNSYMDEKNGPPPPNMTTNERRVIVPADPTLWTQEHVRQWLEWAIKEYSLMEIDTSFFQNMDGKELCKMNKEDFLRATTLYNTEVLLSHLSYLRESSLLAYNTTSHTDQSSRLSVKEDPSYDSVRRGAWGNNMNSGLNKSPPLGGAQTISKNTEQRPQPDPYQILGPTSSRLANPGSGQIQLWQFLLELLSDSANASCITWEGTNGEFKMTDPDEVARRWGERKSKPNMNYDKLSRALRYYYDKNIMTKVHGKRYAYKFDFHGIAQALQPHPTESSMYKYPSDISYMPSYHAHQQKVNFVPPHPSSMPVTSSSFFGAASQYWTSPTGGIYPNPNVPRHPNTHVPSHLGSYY
# Procedure, shortened: (§1)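 Binding signal is defined as a hexamer's read frequency for one factor over its frequency for the tag-only sample. To obtain reads, GST-fused human transcription factors were expressed in yeast, captured on glutathione beads, barcoded with DNA and pooled with that sample. Pools met 200 nmole of a 16-mer random double-stranded DNA library in Tris/NaCl/DTT/glycerol buffer for 30 min at room temperature before washing, 0.1% formaldehyde crosslinking, proximity ligation (BsaI/T4 ligase, 1 h, 37 °C), PCR and Illumina NextSeq500 sequencing.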
# [2] = biological target: T2, ELK1 (Homo sapiens, UniProt P19419 1-428); details: protein: recombinant; tags: N-terminal GST; dsDNA, one strand shown
# T2 sequence: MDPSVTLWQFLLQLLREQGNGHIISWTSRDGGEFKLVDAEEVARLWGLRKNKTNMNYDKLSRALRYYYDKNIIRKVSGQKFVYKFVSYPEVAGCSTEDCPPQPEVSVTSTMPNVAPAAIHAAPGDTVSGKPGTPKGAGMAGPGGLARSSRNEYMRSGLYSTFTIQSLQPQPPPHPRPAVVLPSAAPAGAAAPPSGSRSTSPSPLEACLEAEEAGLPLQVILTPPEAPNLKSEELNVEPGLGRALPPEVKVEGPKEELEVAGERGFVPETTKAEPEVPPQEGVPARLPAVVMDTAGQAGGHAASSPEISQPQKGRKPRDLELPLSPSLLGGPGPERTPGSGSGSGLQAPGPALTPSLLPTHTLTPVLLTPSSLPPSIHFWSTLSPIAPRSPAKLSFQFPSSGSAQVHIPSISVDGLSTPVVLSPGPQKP
# Procedure, shortened: as §1
# [3] = biological target: T3, GABPA (Homo sapiens, UniProt Q06546 1-454); details: protein: recombinant; tags: N-terminal GST; dsDNA, one strand shown
# T3 sequence: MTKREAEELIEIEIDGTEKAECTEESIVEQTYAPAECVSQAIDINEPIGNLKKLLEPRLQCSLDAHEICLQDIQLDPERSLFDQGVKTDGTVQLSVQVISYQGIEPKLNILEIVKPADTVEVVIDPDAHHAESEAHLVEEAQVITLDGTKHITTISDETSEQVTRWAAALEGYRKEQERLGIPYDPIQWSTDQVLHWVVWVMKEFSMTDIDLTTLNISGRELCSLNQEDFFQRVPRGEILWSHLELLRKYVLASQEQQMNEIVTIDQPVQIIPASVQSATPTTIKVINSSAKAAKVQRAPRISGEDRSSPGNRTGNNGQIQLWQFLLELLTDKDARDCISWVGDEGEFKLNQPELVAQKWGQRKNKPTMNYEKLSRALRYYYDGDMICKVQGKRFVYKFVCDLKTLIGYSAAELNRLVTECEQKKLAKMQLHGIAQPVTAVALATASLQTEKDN
# Procedure, shortened: as §1
# [4] = biological target: T4, ERG (Homo sapiens, UniProt P11308 1-479); details: protein: recombinant; tags: N-terminal GST; dsDNA, one strand shown
# T4 sequence: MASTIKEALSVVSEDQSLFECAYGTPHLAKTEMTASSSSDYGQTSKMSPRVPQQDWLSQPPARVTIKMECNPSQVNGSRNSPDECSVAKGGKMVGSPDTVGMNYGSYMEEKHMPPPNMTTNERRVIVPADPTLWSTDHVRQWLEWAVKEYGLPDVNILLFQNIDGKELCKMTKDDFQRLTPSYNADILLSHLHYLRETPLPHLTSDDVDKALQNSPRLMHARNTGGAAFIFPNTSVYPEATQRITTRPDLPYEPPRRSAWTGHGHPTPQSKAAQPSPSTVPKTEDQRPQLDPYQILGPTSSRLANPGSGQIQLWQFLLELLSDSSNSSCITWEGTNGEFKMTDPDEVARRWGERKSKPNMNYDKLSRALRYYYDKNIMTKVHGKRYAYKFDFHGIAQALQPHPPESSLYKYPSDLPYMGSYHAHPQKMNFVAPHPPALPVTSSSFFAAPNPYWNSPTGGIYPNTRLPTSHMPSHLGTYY
# Procedure, shortened: as §1
# [5] = biological target: ELF1 (Homo sapiens, UniProt P32519 1-619); details: protein: recombinant; tags: N-terminal GST; dsDNA, one strand shown
# Procedure, shortened: as §1
# [6] = biological target: T5, EHF (Homo sapiens, UniProt Q9NZC4 1-300); details: protein: recombinant; tags: N-terminal GST; dsDNA, one strand shown
# T5 sequence: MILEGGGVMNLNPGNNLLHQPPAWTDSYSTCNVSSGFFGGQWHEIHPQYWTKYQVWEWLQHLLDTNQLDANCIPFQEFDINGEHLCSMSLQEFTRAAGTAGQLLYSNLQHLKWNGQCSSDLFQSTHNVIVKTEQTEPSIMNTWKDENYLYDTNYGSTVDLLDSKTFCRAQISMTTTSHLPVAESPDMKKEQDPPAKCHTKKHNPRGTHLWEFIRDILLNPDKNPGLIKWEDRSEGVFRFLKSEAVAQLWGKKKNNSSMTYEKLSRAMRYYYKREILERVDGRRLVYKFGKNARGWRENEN
# Procedure, shortened: as §1
# [7] = biological target: SPI1 (Homo sapiens, UniProt P17947 1-270); details: protein: recombinant; tags: N-terminal GST; dsDNA, one strand shown
# Procedure, shortened: as §1
# [8] = biological target: SPIB (Homo sapiens, UniProt Q01892 1-262); details: protein: recombinant; tags: N-terminal GST; dsDNA, one strand shown
# Procedure, shortened: as §1
# [9] = biological target: T6, ELK3 (Homo sapiens, UniProt P41970 1-407); details: protein: recombinant; tags: N-terminal GST; dsDNA, one strand shown
# T6 sequence: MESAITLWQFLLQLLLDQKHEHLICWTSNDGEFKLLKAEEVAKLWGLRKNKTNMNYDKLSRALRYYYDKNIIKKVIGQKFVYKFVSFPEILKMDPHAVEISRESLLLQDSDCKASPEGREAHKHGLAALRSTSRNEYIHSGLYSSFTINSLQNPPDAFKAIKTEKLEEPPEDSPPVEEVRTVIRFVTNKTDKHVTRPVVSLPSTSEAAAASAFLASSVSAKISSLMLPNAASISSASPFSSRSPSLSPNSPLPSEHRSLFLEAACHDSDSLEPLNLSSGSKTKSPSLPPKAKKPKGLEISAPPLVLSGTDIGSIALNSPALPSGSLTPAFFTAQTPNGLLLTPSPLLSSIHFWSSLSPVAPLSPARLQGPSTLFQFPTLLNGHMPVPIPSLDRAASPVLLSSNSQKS
# Procedure, shortened: as §1
# [10] = biological target: T7, FEV (Homo sapiens, UniProt Q99581 1-238); details: protein: recombinant; tags: N-terminal GST; dsDNA, one strand shown
# T7 sequence: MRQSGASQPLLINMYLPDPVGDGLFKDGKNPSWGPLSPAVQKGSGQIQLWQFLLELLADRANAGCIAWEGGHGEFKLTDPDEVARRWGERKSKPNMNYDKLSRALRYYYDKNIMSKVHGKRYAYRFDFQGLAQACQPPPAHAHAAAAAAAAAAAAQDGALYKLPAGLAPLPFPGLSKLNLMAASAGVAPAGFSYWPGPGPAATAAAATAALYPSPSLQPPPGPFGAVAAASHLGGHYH
# Procedure, shortened: as §1
# [11] = biological target: ETV5 (Homo sapiens, UniProt P41161 1-510); details: protein: recombinant; tags: N-terminal GST; dsDNA, one strand shown
# Procedure, shortened: as §1
# [12] = biological target: HSF1 (Homo sapiens, UniProt Q00613 1-529); details: protein: recombinant; tags: N-terminal GST; chain copies: 3; dsDNA, one strand shown
# Procedure, shortened: as §1
# [13] = biological target: T8, SPIC (Homo sapiens, UniProt Q8N5J4 1-248); details: protein: recombinant; tags: N-terminal GST; dsDNA, one strand shown
# T8 sequence: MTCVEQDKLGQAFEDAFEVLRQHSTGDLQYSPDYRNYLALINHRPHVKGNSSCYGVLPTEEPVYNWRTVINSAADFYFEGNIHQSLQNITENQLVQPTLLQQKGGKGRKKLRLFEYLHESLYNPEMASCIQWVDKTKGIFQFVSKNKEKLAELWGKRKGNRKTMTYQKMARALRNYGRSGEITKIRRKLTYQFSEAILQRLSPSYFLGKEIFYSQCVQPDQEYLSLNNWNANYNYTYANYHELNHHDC
# Procedure, shortened: as §1
# [14] = biological target: ELF4 (Homo sapiens, UniProt Q99607 1-663); details: protein: recombinant; tags: N-terminal GST; dsDNA, one strand shown
# Procedure, shortened: as §1
# [15] = biological target: T9, ELK4 (Homo sapiens, UniProt P28324-2 1-405); details: protein: recombinant; tags: N-terminal GST; dsDNA, one strand shown
# T9 sequence: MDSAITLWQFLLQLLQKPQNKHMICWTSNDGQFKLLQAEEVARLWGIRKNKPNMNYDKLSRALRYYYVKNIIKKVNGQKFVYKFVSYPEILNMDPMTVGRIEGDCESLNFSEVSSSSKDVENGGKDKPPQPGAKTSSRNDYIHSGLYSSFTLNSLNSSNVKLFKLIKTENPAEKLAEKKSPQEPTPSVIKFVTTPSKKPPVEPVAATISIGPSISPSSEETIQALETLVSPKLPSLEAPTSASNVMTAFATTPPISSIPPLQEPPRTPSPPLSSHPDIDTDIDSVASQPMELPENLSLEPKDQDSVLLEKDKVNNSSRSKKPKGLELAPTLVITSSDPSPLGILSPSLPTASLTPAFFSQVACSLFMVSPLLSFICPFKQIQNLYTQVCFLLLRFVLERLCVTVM
# Procedure, shortened: as §1
# [16] = biological target: T10, ETV2 (Homo sapiens, UniProt O00321 1-342); details: protein: recombinant; tags: N-terminal GST; dsDNA, one strand shown
# T10 sequence: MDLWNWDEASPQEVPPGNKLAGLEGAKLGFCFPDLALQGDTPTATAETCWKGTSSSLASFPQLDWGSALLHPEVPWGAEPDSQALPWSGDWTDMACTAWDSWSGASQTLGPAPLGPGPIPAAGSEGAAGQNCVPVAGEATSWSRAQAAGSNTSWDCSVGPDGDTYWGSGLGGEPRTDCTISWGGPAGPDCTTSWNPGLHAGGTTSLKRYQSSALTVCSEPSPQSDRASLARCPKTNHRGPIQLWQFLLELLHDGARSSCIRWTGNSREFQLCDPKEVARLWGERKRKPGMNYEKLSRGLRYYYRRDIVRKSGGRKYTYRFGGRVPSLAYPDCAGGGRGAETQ
# Procedure, shortened: as §1
# [17] = biological target: T11, ELF3 (Homo sapiens, UniProt P78545 1-371); details: protein: recombinant; tags: N-terminal GST; dsDNA, one strand shown
# T11 sequence: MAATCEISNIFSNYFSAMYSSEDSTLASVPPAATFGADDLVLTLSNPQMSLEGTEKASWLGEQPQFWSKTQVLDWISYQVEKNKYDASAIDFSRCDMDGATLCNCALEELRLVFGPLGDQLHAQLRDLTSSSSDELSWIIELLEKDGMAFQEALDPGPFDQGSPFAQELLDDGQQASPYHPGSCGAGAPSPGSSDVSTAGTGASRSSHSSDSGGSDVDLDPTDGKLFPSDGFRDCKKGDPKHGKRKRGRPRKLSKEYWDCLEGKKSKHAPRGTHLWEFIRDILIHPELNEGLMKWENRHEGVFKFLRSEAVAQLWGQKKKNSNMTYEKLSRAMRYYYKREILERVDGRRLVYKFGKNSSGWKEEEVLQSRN
# Procedure, shortened: as §1
# [18] = biological target: CRX (Homo sapiens, UniProt O43186 1-299); details: protein: recombinant; tags: N-terminal GST; dsDNA, one strand shown
# Procedure, shortened: as §1
# [19] = biological target: ETV1 (Homo sapiens, UniProt P50549 1-477); details: protein: recombinant; tags: N-terminal GST; dsDNA, one strand shown
# Procedure, shortened: as §1
# ETV5, sequence (P41161 whole entry): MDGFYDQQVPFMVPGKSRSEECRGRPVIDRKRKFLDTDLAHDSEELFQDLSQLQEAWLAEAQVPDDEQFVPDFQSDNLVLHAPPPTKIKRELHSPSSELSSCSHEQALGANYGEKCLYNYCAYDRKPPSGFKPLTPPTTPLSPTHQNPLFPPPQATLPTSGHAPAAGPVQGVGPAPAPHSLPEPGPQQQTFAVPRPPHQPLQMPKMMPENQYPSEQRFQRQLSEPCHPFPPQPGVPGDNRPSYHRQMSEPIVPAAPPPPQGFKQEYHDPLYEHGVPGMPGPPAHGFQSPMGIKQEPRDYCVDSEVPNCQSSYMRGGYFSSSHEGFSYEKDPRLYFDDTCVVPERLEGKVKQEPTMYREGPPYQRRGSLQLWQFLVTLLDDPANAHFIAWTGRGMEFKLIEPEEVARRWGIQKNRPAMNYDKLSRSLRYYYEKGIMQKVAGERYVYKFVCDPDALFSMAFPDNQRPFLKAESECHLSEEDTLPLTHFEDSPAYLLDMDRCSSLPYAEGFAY
# CRX, sequence (O43186 whole entry): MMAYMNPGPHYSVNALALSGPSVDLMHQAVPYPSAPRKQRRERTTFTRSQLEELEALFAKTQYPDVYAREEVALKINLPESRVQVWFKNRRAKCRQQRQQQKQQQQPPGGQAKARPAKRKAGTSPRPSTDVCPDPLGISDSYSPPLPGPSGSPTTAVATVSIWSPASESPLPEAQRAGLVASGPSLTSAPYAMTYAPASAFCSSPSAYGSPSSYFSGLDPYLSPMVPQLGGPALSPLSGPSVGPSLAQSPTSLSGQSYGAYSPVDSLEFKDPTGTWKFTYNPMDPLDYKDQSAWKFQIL
# ELF1, sequence (P32519 whole entry): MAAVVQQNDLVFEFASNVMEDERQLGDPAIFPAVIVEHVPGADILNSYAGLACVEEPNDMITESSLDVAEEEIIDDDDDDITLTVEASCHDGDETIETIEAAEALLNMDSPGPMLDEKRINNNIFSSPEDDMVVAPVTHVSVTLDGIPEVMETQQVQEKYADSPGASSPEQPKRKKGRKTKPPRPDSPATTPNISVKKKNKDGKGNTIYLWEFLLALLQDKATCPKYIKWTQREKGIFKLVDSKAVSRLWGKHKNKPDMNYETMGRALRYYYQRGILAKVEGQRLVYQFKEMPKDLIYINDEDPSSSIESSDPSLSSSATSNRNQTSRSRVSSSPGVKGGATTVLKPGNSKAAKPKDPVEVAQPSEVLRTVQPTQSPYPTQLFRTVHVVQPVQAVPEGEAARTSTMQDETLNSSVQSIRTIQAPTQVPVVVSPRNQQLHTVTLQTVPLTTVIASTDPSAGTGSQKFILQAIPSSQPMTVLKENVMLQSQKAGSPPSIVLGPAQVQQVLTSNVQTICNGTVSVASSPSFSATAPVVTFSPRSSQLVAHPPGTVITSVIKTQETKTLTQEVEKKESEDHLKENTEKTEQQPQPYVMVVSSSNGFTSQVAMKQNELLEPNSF
# ETV1, sequence (P50549 whole entry): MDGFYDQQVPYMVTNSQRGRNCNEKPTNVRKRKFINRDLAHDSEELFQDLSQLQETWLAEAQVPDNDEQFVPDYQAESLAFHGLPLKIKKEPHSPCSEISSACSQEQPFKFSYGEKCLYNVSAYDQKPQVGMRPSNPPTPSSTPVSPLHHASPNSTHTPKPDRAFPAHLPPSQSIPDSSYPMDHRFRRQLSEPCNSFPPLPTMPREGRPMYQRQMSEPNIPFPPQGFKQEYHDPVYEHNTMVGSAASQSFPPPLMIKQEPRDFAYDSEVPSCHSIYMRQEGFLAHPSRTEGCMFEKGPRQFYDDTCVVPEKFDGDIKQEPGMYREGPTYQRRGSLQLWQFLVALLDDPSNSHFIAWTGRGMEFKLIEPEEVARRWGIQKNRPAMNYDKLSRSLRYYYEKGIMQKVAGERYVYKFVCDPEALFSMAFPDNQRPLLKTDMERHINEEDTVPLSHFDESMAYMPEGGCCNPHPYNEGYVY
# ELF4, sequence (Q99607 whole entry): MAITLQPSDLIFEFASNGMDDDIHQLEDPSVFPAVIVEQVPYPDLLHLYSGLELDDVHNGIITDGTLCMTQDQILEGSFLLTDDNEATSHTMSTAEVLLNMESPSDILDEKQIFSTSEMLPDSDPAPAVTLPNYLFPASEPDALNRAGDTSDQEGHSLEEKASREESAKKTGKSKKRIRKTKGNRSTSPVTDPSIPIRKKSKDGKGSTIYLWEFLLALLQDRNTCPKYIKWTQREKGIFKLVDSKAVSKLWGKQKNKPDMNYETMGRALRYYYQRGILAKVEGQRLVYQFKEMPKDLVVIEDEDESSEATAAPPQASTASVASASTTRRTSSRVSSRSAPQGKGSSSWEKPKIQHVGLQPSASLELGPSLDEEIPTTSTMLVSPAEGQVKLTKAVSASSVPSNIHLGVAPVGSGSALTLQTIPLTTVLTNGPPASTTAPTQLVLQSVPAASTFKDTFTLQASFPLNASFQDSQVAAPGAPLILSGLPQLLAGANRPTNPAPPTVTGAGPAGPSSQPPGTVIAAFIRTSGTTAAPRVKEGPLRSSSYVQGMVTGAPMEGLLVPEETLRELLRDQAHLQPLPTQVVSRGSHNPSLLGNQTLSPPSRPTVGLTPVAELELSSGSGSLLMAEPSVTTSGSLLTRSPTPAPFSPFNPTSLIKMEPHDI
# HSF1, sequence (Q00613 whole entry): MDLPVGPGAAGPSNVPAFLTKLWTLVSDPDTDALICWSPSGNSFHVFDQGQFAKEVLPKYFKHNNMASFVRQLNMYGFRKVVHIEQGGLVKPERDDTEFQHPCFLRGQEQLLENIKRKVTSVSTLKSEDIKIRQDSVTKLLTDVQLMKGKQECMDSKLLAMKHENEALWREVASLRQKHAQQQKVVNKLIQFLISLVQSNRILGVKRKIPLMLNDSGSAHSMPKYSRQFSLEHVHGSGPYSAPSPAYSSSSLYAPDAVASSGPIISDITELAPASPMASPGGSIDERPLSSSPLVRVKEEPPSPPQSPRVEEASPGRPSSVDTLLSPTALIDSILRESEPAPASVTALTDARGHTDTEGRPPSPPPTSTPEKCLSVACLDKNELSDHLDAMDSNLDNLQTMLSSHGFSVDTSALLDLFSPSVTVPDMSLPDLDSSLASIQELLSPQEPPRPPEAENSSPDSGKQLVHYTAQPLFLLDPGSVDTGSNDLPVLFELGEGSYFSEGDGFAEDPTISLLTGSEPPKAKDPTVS
# SPIB, sequence (Q01892 whole entry): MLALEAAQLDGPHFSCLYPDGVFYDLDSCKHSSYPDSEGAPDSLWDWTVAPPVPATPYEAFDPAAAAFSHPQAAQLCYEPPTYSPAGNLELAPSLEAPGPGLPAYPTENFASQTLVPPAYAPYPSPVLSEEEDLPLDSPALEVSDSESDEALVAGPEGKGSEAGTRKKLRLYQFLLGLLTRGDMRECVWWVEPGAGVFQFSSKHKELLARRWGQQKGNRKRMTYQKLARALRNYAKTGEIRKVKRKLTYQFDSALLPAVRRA
sequence,measurement,setting,value
CTTAGA,binding signal,[1],"1.13 fold enrichment (6-mer frequency, TF over GST control)"
same,binding signal,[2],"1.11 fold enrichment (6-mer frequency, TF over GST control)"
same,binding signal,[3],"1.17 fold enrichment (6-mer frequency, TF over GST control)"
same,binding signal,[4],"1.09 fold enrichment (6-mer frequency, TF over GST control)"
same,binding signal,[5],"1.08 fold enrichment (6-mer frequency, TF over GST control)"
same,binding signal,[6],"1.1 fold enrichment (6-mer frequency, TF over GST control)"
same,binding signal,[7],"1.11 fold enrichment (6-mer frequency, TF over GST control)"
same,binding signal,[8],"1.11 fold enrichment (6-mer frequency, TF over GST control)"
same,binding signal,[9],"1.02 fold enrichment (6-mer frequency, TF over GST control)"
same,binding signal,[10],"1.15 fold enrichment (6-mer frequency, TF over GST control)"
same,binding signal,[11],"1.06 fold enrichment (6-mer frequency, TF over GST control)"
same,binding signal,[12],"1.53 fold enrichment (6-mer frequency, TF over GST control)"
same,binding signal,[13],"1.27 fold enrichment (6-mer frequency, TF over GST control)"
same,binding signal,[14],"1.09 fold enrichment (6-mer frequency, TF over GST control)"
same,binding signal,[15],"1.24 fold enrichment (6-mer frequency, TF over GST control)"
same,binding signal,[16],"1.15 fold enrichment (6-mer frequency, TF over GST control)"
same,binding signal,[17],"1.07 fold enrichment (6-mer frequency, TF over GST control)"
same,binding signal,[18],"1.69 fold enrichment (6-mer frequency, TF over GST control)"
same,binding signal,[19],"1.14 fold enrichment (6-mer frequency, TF over GST control)"
